# Experimental data published in PubChem BioAssay (Tox21).
# A number with no mark means an inactive call. Inconclusive results are not listed. A call without a number means that no potency is given here. The source made the active and inactive calls. Calls come from the whole dose curve; as a rule, active = well fitted curve in the direction sought with a large enough effect in the repeat runs; inconclusive = weak or mixed curves; inactive = no such curve, though single readings can be large; an effect the other way counts as inactive or inconclusive.
# How the values were obtained:
# [1] = qHTS RealTime-Glo MT Cell Viability Assay in HepG2 cells - 40 hour (AID 1224870); note: nearly all actives have a fitted effect of over 50% in size
# Method in brief: (§1)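 Real-time viability: cells seeded at 600 per well together with NanoLuc and cell-permeant prosubstrate, compounds added after 5 h incubation. Luminescence tracked at 0, 8, 16, 24, 32 and 40 h of exposure.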
# [2] = A CellTox Green Cytotoxicity Assay to monitor cytotoxicity in HEK293 cells - 40 hour (AID 1224871); note: nearly all actives have a fitted effect of over 45% in size
# Method in brief: (§2)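 Homogeneous no-lysis format: HEK293 cell suspension mixed with CellTox Green reagent, seeded, incubated 5 h at 37 C/5% CO2, then dosed by pintool with compound in DMSO.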
# [3] = qHTS RealTime-Glo MT Cell Viability Assay in HEK293 cells - 16 hour (AID 1224872); note: nearly all actives have a fitted effect of over 50% in size; note: potency is the fitted concentration of half-maximal effect; for activity change, negative = cytotoxicity: top concentration of the series differs between compounds
# Method in brief: (§3)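 Viability tracked continuously by luminescence as live cells reduce a prosubstrate for NanoLuc; HEK293 cells preincubated 5 h, compound-treated at 37 C, and read at 0, 8, 16, 24, 32 and 40 h.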
# [4] = qHTS RealTime-Glo MT Cell Viability Assay in HepG2 cells - 8 hour (AID 1224873); note: nearly all actives have a fitted effect of over 55% in size
# Method in brief: as §1
# [5] = qHTS RealTime-Glo MT Cell Viability Assay in HEK293 cells - 40 hour (AID 1224874); details: RealTime-Glo luminescence; max response: hits give low values; note: nearly all actives have a fitted effect of over 50% in size; note: potency is the fitted concentration of half-maximal effect
# Method in brief: (§4)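 Measured as luminescence from the same continuously cultured HEK293 wells at successive time points (0, 8, 16, 24, 32, 40 h) after compound addition. Reagent present from seeding; dosing at 5 h; incubation 37 C.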
# [6] = A CellTox Green Cytotoxicity Assay to monitor cytotoxicity in HEK293 cells - 24 hour (AID 1224875); note: series mostly up to about 77 µM; nearly all actives have a fitted effect of over 45% in size
# Method in brief: as §2
# [7] = A CellTox Green Cytotoxicity Assay to monitor cytotoxicity in HepG2 cells - 16 hour (AID 1224876); note: nearly all actives have a fitted effect of over 45% in size
# Method in brief: (§5)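 Fluorescent DNA-binding dye, 600 HepG2 cells/well, 5 h preincubation then compound in DMSO; same plates read at 0–40 h, 37 C.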
# [8] = qHTS RealTime-Glo MT Cell Viability Assay in HepG2 cells - 32 hour (AID 1224877); note: nearly all actives have a fitted effect of over 55% in size
# Method in brief: (§6)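 Viability was tracked continuously by NanoLuc luminescence from prosubstrate reduced by living HepG2 cells, at successive time points over 40 h of compound exposure. Cells with reagent were preincubated 5 h at 37 °C before compound addition.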
# [9] = A CellTox Green Cytotoxicity Assay to monitor cytotoxicity in HepG2 cells - 24 hour (AID 1224878); note: nearly all actives have a fitted effect of over 45% in size
# Method in brief: as §5
# [10] = A CellTox Green Cytotoxicity Assay to monitor cytotoxicity in HepG2 cells - 40 hour (AID 1224879); note: nearly all actives have a fitted effect of over 40% in size
# Method in brief: as §5
# [11] = qHTS RealTime-Glo MT Cell Viability Assay in HEK293 cells - 0 hour (AID 1224880)
# Method in brief: as §4
# [12] = A CellTox Green Cytotoxicity Assay to monitor cytotoxicity in HEK293 cells - 32 hour (AID 1224881); note: nearly all actives have a fitted effect of over 40% in size
# Method in brief: as §2
# [13] = A CellTox Green Cytotoxicity Assay to monitor cytotoxicity in HepG2 cells - 0 hour (AID 1224882); note: nearly all actives have a fitted effect of over 35% in size
# Method in brief: as §5
# [14] = A CellTox Green Cytotoxicity Assay to monitor cytotoxicity in HepG2 cells - 32 hour (AID 1224883); note: nearly all actives have a fitted effect of over 50% in size
# Method in brief: as §5
# [15] = A CellTox Green Cytotoxicity Assay to monitor cytotoxicity in HEK293 cells - 8 hour (AID 1224884); note: nearly all actives have a fitted effect of over 35% in size
# Method in brief: as §2
# [16] = qHTS RealTime-Glo MT Cell Viability Assay in HepG2 cells - 16 hour (AID 1224885); note: nearly all actives have a fitted effect of over 50% in size
# Method in brief: as §6
# [17] = qHTS RealTime-Glo MT Cell Viability Assay in HEK293 cells - 24 hour (AID 1224886); note: nearly all actives have a fitted effect of over 50% in size; note: potency is the fitted concentration of half-maximal effect; for activity change, negative = cytotoxicity: top concentration of the series differs between compounds
# Method in brief: as §3
# [18] = qHTS RealTime-Glo MT Cell Viability Assay in HEK293 cells - 8 hour (AID 1224887); note: nearly all actives have a fitted effect of over 50% in size; note: potency is the fitted concentration of half-maximal effect; for activity change, negative = cytotoxicity: top concentration of the series differs between compounds
# Method in brief: as §4
# [19] = A CellTox Green Cytotoxicity Assay to monitor cytotoxicity in HEK293 cells - 16 hour (AID 1224888); note: nearly all actives have a fitted effect of over 35% in size
# Method in brief: as §2
# [20] = qHTS RealTime-Glo MT Cell Viability Assay in HepG2 cells - 0 hour (AID 1224889); note: nearly all actives have a fitted effect of over 50% in size
# Method in brief: as §6
structure (smiles),measurement,setting,value
CCOc1cc(OCC)c(C(C)=O)cc1OCC,Potency,[1],inactive
same,Potency,[2],inactive
same,Potency,[3],19.2 µM (active)
same,outcome,[4],inactive
same,Potency,[5],19.2 µM (active)
same,Potency,[6],inactive
same,Potency,[7],inactive
same,Potency,[8],inactive
same,Potency,[9],inactive
same,Potency,[10],inactive
same,Potency,[11],inactive
same,Potency,[12],inactive
same,Potency,[13],inactive
same,Potency,[14],inactive
same,Potency,[15],inactive
same,outcome,[16],inactive
same,Potency,[17],19.2 µM (active)
same,Potency,[18],19.2 µM (active)
same,Potency,[19],inactive
same,Potency,[20],inactive
O=C(NC1CCN(CCc2c[nH]c3ccccc23)CC1)c1ccccc1,Potency,[1],inactive
same,Potency,[2],inactive
same,Potency,[3],9.52 µM (active)
same,outcome,[4],inactive
same,Potency,[5],9.52 µM (active)
same,Potency,[6],inactive
same,Potency,[7],inactive
same,Potency,[8],inactive
same,Potency,[9],inactive
same,Potency,[10],inactive
same,Potency,[11],inactive
same,Potency,[12],inactive
same,Potency,[13],inactive
same,Potency,[14],inactive
same,Potency,[15],inactive
same,outcome,[16],inactive
same,Potency,[17],8.49 µM (active)
same,Potency,[18],9.52 µM (active)
same,Potency,[19],inactive
same,Potency,[20],inactive
Cc1c(Cl)cccc1Nc1ccccc1C(=O)O,Potency,[1],inactive
same,Potency,[2],inactive
same,Potency,[3],inactive
same,outcome,[4],inactive
same,max response,[5],-5.01%
same,Potency,[6],inactive
same,Potency,[7],inactive
same,Potency,[8],inactive
same,Potency,[9],inactive
same,Potency,[10],inactive
same,Potency,[11],inactive
same,Potency,[12],inactive
same,Potency,[13],inactive
same,Potency,[14],inactive
same,Potency,[17],inactive
same,Potency,[18],inactive
same,Potency,[19],inactive
same,Potency,[20],inactive
O=C(O)c1ccc2c(c1)nc(C(=O)NC1CCN(C3CC3)CC1)n2Cc1cc(-c2ccc(Cl)s2)on1,"activity change, negative = cytotoxic",[1],-1.55% [at 15.8 µM]
same,cytotoxicity increase,[2],-0.224% [at 15.8 µM]
same,"activity change, negative = cytotoxicity",[3],7.22% [at 15.8 µM]
same,"viability change, negative = cytotoxic",[4],-2.47% [at 15.8 µM]
same,max response,[5],-1.71%
same,activity change,[6],"1.12% [at 15.8 µM, hits give high values]"
same,cytotoxicity increase,[7],-9.11% [at 15.8 µM]
same,"activity change, negative = cytotoxic",[8],-3.33% [at 15.8 µM]
same,cytotoxicity,[9],-2.25% [at 15.8 µM]
same,cytotoxicity increase,[10],-6.87% [at 15.8 µM]
same,"activity change, negative = cytotoxicity",[11],-5.93% [at 15.8 µM]
same,cytotoxicity increase,[12],1.64% [at 15.8 µM]
same,cytotoxicity,[13],-4.38% [at 15.8 µM]
same,cytotoxicity increase,[14],-6.61% [at 15.8 µM]
same,"activity change, negative = cytotoxic",[16],-5.36% [at 15.8 µM]
same,"activity change, negative = cytotoxicity",[17],0.501% [at 15.8 µM]
same,"activity change, negative = cytotoxicity",[18],8.44% [at 15.8 µM]
same,activity change,[19],"0.74% [at 15.8 µM, hits give high values]"
same,"activity change, negative = cytotoxicity",[20],-12.8% [at 15.8 µM]
C1CCN(CN2CCCCC2)CC1,Potency,[1],inactive
same,Potency,[2],inactive
same,Potency,[3],inactive
same,outcome,[4],inactive
same,max response,[5],7.66%
same,Potency,[6],inactive
same,Potency,[7],inactive
same,Potency,[8],inactive
same,Potency,[9],inactive
same,Potency,[10],inactive
same,Potency,[11],inactive
same,Potency,[12],inactive
same,Potency,[13],inactive
same,Potency,[14],inactive
same,Potency,[15],inactive
same,outcome,[16],inactive
same,Potency,[17],inactive
same,Potency,[18],inactive
same,Potency,[19],inactive
same,Potency,[20],inactive
CC(=O)Oc1cccc2c1C(=O)c1c(OC(C)=O)cc(C(=O)O)cc1C2=O,Potency,[1],inactive
same,Potency,[2],inactive
same,Potency,[3],inactive
same,outcome,[4],inactive
same,max response,[5],-10.8%
same,Potency,[6],inactive
same,Potency,[7],inactive
same,Potency,[8],inactive
same,Potency,[9],inactive
same,Potency,[10],inactive
same,Potency,[11],inactive
same,Potency,[12],inactive
same,Potency,[14],inactive
same,Potency,[15],inactive
same,outcome,[16],inactive
same,Potency,[18],inactive
same,Potency,[19],inactive
same,Potency,[20],inactive
FC1(F)C(F)(F)C(F)(F)C2(F)C(F)(C1(F)F)C(F)(F)C(F)(F)C1(F)C(F)(F)C(F)(F)C(F)(F)C(F)(F)C12F (stereo unspecified),Potency,[1],inactive
same,Potency,[2],inactive
same,Potency,[3],inactive
same,outcome,[4],inactive
same,max response,[5],0.279%
same,Potency,[6],inactive
same,Potency,[7],inactive
same,Potency,[8],inactive
same,Potency,[9],inactive
same,Potency,[10],inactive
same,Potency,[11],inactive
same,Potency,[12],inactive
same,Potency,[13],inactive
same,Potency,[14],inactive
same,outcome,[16],inactive
same,Potency,[18],inactive
same,Potency,[19],inactive
same,Potency,[20],inactive
O=[N+]([O-])c1ccc(Cl)cc1Cl,Potency,[1],inactive
same,Potency,[2],inactive
same,Potency,[3],inactive
same,outcome,[4],inactive
same,max response,[5],2.44%
same,Potency,[6],inactive
same,Potency,[7],inactive
same,Potency,[8],inactive
same,Potency,[9],inactive
same,Potency,[10],inactive
same,Potency,[11],inactive
same,Potency,[12],inactive
same,Potency,[13],inactive
same,Potency,[14],inactive
same,Potency,[15],inactive
same,outcome,[16],inactive
same,Potency,[17],inactive
same,Potency,[18],inactive
same,Potency,[19],inactive
same,Potency,[20],inactive
O=C(O)CCc1nc2ccccc2[nH]1,Potency,[1],inactive
same,Potency,[2],inactive
same,Potency,[3],inactive
same,outcome,[4],inactive
same,max response,[5],11%
same,Potency,[6],inactive
same,Potency,[7],inactive
same,Potency,[8],inactive
same,Potency,[9],inactive
same,Potency,[10],inactive
same,Potency,[11],inactive
same,Potency,[13],inactive
same,Potency,[14],inactive
same,Potency,[15],inactive
same,outcome,[16],inactive
same,Potency,[18],inactive
same,Potency,[19],inactive
same,Potency,[20],inactive
CCCCCO,Potency,[1],inactive
same,Potency,[2],inactive
same,Potency,[3],inactive
same,outcome,[4],inactive
same,max response,[5],1.46%
same,Potency,[6],inactive
same,Potency,[7],inactive
same,Potency,[8],inactive
same,Potency,[9],inactive
same,Potency,[10],inactive
same,Potency,[11],inactive
same,Potency,[12],inactive
same,Potency,[13],inactive
same,Potency,[14],inactive
same,outcome,[16],inactive
same,Potency,[17],inactive
same,Potency,[18],inactive
same,Potency,[19],inactive
same,Potency,[20],inactive
O=C1c2ccccc2C(=O)c2c1ccc(O)c2O,Potency,[1],inactive
same,Potency,[2],inactive
same,Potency,[3],inactive
same,outcome,[4],inactive
same,max response,[5],-2.45%
same,Potency,[6],inactive
same,Potency,[7],inactive
same,Potency,[8],inactive
same,Potency,[9],inactive
same,Potency,[10],inactive
same,Potency,[11],inactive
same,Potency,[12],inactive
same,Potency,[13],inactive
same,Potency,[14],inactive
same,outcome,[16],inactive
same,Potency,[17],inactive
same,Potency,[18],inactive
same,Potency,[19],inactive
same,Potency,[20],inactive
N#C[C@@H]1CC(F)(F)CN1C(=O)CNC1CC2CCC(C1)N2c1ncccn1 (stereo partly specified),Potency,[1],inactive
same,Potency,[2],inactive
same,Potency,[3],inactive
same,outcome,[4],inactive
same,max response,[5],1.88%
same,Potency,[6],inactive
same,Potency,[7],inactive
same,Potency,[8],inactive
same,Potency,[9],inactive
same,Potency,[10],inactive
same,Potency,[11],inactive
same,Potency,[13],inactive
same,Potency,[14],inactive
same,Potency,[15],inactive
same,outcome,[16],inactive
same,Potency,[17],inactive
same,Potency,[18],inactive
same,Potency,[19],inactive
same,Potency,[20],inactive
O=C(Cl)c1cc(Cl)cc(Cl)c1,Potency,[1],inactive
same,Potency,[2],inactive
same,Potency,[3],inactive
same,outcome,[4],inactive
same,max response,[5],-8.34%
same,Potency,[6],inactive
same,Potency,[7],inactive
same,Potency,[8],inactive
same,Potency,[9],inactive
same,Potency,[10],inactive
same,Potency,[12],inactive
same,Potency,[13],inactive
same,Potency,[14],inactive
same,Potency,[17],inactive
same,Potency,[18],inactive
same,Potency,[19],inactive
same,Potency,[20],inactive
O=P(c1ccccc1)(c1ccccc1)c1ccccc1,Potency,[1],inactive
same,Potency,[2],inactive
same,Potency,[3],inactive
same,outcome,[4],inactive
same,max response,[5],-19%
same,Potency,[6],inactive
same,Potency,[7],inactive
same,Potency,[8],inactive
same,Potency,[9],inactive
same,Potency,[11],inactive
same,Potency,[13],inactive
same,Potency,[14],inactive
same,Potency,[15],inactive
same,Potency,[17],inactive
same,Potency,[18],inactive
same,Potency,[20],inactive
